PubChem BioAssay (NCATS)
Inconclusive results are not listed. Where a call stands in place of a potency, no number is given. Active and inactive are the calls of the source. The call rests on the fitted dose curve; in most records, active means well fitted inhibition curve with a large enough effect; inconclusive means small, poorly fitted or top-dose-only effect; inactive means flat fitted curve, though single readings scatter.

Legend:
Test in all cases: qHTS profiling for inhibitors of Plasmodium falciparum proliferation (AID 504749); further: nearly all actives have a fitted effect of over 60% in size
Details in all cases: P. falciparum in erythrocytes, SYBR Green DNA, 72 h; series mostly up to 28.7 µM
AA1029 = tested on: AA1029
Outline: (§1)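 Three-day growth assay of blood-stage parasites in erythrocytes (0.3% parasitemia, 2.5% hematocrit) at 37 C, 5% CO2, quantified by SYBR Green DNA staining after overnight detergent lysis.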

ATS95 = tested on: ATS95
Outline: as §1

CP194 = tested on: CP194
Outline: as §1

CP201 = tested on: CP201
Outline: as §1

CP215 = tested on: CP215
Outline: as §1

CP217 = tested on: CP217
Outline: as §1

CP260 = tested on: CP260
Outline: as §1

CP266 = tested on: CP266
Outline: as §1

CP291 = tested on: CP291
Outline: as §1

CP297 = tested on: CP297
Outline: as §1

DIV14 = tested on: DIV14
Outline: as §1

GB4 = tested on: GB4
Outline: as §1

P93_24 = tested on: P93_24
Outline: as §1

P94_40 = tested on: P94_40
Outline: as §1

PC15 = tested on: PC15
Outline: as §1

SC27B = tested on: SC27B
Outline: as §1

TAB113 = tested on: TAB113
Outline: as §1

TAB165 = tested on: TAB165
Outline: as §1

7G8 = tested on: 7G8
Outline: as §1

ICS = tested on: ICS
Outline: as §1
Potency means the concentration at half of the fitted maximal effect.

Structure (SMILES)	Potency (AA1029)	Potency (ATS95)	Potency (CP194)	Potency (CP201)	Potency (CP215)	Potency (CP217)	Potency (CP260)	Potency (CP266)	Potency (CP291)	Potency (CP297)	Potency (DIV14)	Potency (GB4)	Potency (P93_24)	Potency (P94_40)	Potency (PC15)	Potency (SC27B)	Potency (TAB113)	Potency (TAB165)	Potency (7G8)	Potency (ICS)
C#C[C@]1(O)CC[C@H]2[C@H]3[C@H](CC[C@@]21C)C1=C(CC(=O)CC1)C[C@@H]3C	inactive	inactive	inactive	inactive	inactive	inactive	inactive	inactive	inactive	inactive	inactive	inactive	inactive	inactive	inactive	inactive	inactive	inactive	–	–
C[C@@H]1CCN(C(=O)[C@H](CCCNC(=N)N)NS(=O)(=O)c2cccc3c2NC[C@H](C)C3)[C@@H](C(=O)O)C1	inactive	inactive	inactive	inactive	inactive	inactive	inactive	inactive	inactive	inactive	inactive	inactive	inactive	inactive	inactive	inactive	inactive	inactive	inactive	inactive
Nc1nc(Cl)nc2c1ncn2[C@@H]1O[C@H](CO)[C@H](O)C1F (some centres undefined)	inactive	inactive	inactive	inactive	inactive	inactive	inactive	inactive	–	inactive	inactive	inactive	inactive	inactive	inactive	inactive	inactive	inactive	–	inactive
CC1CCC(O)C/C1=C\C=C1/CCCC2(C)C1CCC2C(C)/C=C/C(C)C(C)C (centres undefined)	inactive	inactive	inactive	inactive	inactive	inactive	inactive	inactive	inactive	–	–	–	–	–	inactive	inactive	inactive	inactive	–	11.2 µM (active)
COc1ccc2cc1Oc1cc3c(cc1OC)CC[N+](C)(C)C3Cc1ccc(cc1)Oc1c(OC)c(OC)cc3c1C(C2)[N+](C)(C)CC3 (centres undefined)	inactive	inactive	inactive	inactive	inactive	inactive	inactive	–	inactive	inactive	inactive	inactive	inactive	inactive	inactive	inactive	inactive	inactive	inactive	inactive
Cc1cnc(C(=O)O)cn1	inactive	inactive	inactive	inactive	inactive	inactive	inactive	inactive	inactive	inactive	inactive	inactive	inactive	inactive	inactive	inactive	inactive	inactive	inactive	inactive
CCOC(=O)C(CCc1ccccc1)NC(C)C(=O)N1Cc2cc(OC)c(OC)cc2CC1C(=O)O (centres undefined)	–	–	–	inactive	inactive	–	inactive	inactive	inactive	10.7 µM (active)	6.01 µM (active)	–	5.01 µM (active)	–	10 µM (active)	7.08 µM (active)	inactive	7.08 µM (active)	8.91 µM (active)	–
O=C(O)CC(O)CC(O)/C=C/c1c(C2CC2)nc2ccccc2c1-c1ccc(F)cc1 (centres undefined)	inactive	inactive	inactive	inactive	inactive	inactive	inactive	inactive	inactive	inactive	inactive	inactive	inactive	inactive	inactive	inactive	inactive	inactive	inactive	inactive
Nc1nc2[nH]cc(CCc3ccc(C(=O)NC(CCC(=O)O)C(=O)O)cc3)c2c(=O)[nH]1 (centres undefined)	–	–	3.79 µM (active)	–	0.601 µM (active)	0.0562 µM (active)	0.126 µM (active)	–	–	0.239 µM (active)	–	0.0849 µM (active)	–	–	–	–	–	7.94 µM (active)	3.98 µM (active)	10 µM (active)
O=c1[nH]c(=O)n(C2C[C@H](O)[C@@H](CO)O2)cc1C(F)(F)F (some centres undefined)	inactive	inactive	inactive	inactive	inactive	inactive	inactive	inactive	inactive	inactive	inactive	inactive	inactive	inactive	inactive	inactive	inactive	inactive	inactive	inactive
C=C1[C@@H]2CC[C@H](C2)C1(C)C	inactive	inactive	inactive	inactive	inactive	inactive	inactive	inactive	inactive	inactive	inactive	inactive	inactive	inactive	inactive	inactive	inactive	inactive	inactive	inactive
OCC1O[C@@H](O[C@@H]2C(CO)OC(O)C(O)C2O)C(O)C(O)C1O (some centres undefined)	inactive	inactive	inactive	inactive	inactive	inactive	inactive	inactive	inactive	inactive	inactive	inactive	inactive	inactive	inactive	inactive	inactive	inactive	inactive	inactive
CC1CN(c2c(F)c(N)c3c(=O)c(C(=O)O)cn(C4CC4)c3c2F)CC(C)N1 (centres undefined)	inactive	inactive	inactive	inactive	inactive	inactive	–	inactive	inactive	inactive	inactive	inactive	inactive	inactive	inactive	inactive	inactive	inactive	–	inactive
COc1ccc(C(=O)/C(Br)=C/C(=O)O)cc1	inactive	–	–	inactive	–	–	inactive	inactive	inactive	inactive	inactive	–	inactive	inactive	inactive	–	–	–	10 µM (active)	–
CCCC(=O)Nc1c(I)cc(I)c(C[C@H](CC)C(=O)O)c1I	inactive	inactive	inactive	inactive	inactive	inactive	–	inactive	inactive	inactive	–	inactive	inactive	inactive	inactive	inactive	inactive	inactive	inactive	inactive
COc1cccc2c1C(=O)c1c(O)c3c(c(O)c1C2=O)C[C@@](O)(C(=O)CO)C[C@@H]3OC1CC(N)C(O)C(C)O1 (some centres undefined)	2.24 µM (active)	2 µM (active)	4.78 µM (active)	3.79 µM (active)	3.79 µM (active)	2.51 µM (active)	0.708 µM (active)	3.38 µM (active)	3.38 µM (active)	1.9 µM (active)	1.69 µM (active)	1.69 µM (active)	2 µM (active)	2 µM (active)	2 µM (active)	2.51 µM (active)	2.51 µM (active)	2.24 µM (active)	0.316 µM (active)	0.631 µM (active)
CC1(C)CC1C(=O)N/C(=C/CCCCSCC(N)C(=O)O)C(=O)O (centres undefined)	inactive	inactive	inactive	inactive	inactive	inactive	–	inactive	inactive	inactive	inactive	inactive	inactive	inactive	inactive	inactive	inactive	inactive	inactive	inactive
CCN(CC)CCOCCOC(=O)C(CC)(CC)c1ccccc1 (tested in a mixture with another compound)	–	inactive	–	–	–	–	–	–	–	–	1.9 µM (active)	8.49 µM (active)	–	–	–	–	–	–	5.62 µM (active)	–
C=C1CC2C3C=C(C)C4=CC(=O)CCC4(C)C3CCC2(C)[C@@]1(OC(C)=O)C(C)=O (some centres undefined)	–	–	–	–	–	–	–	–	–	–	–	–	–	–	inactive	inactive	–	–	12.6 µM (active)	–
